Only some compounds are listed: those with a hit (about 4.6% of all), similar ones and a draw of the others.
KKLEB cytotox: CF airway cell cytotoxicity counter-screen | AID 602141 | KKLEB CF airway cells viability, ATPlite luminescence, overnight; hits give low values; cells stimulated with P. aeruginosa culture filtrate | activity change (cytotoxicity), % at 5 µM | actives 0.36% (n = 360,000);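 active = corrected activity change at or below -50% at 5 µM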
Peg3 prom inh: reduces Peg3 promoter-driven luciferase expression in HeLa; inhibition, % at 20 µM; actives 1.7% (n = 360,000); AID 588405; HeLa PEG-Prom luciferase reporter, luminescence, overnight;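 active = inhibition of at least 50% at 20 µM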
HIF-2a block: inhibitors of HIF-2a. AID 624352. actives 0.72% (n = 360,000). inhibition, % at 18.8 µM. 786-0 RCC cells HIF-2a reporter, luciferase luminescence, overnight;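 active = inhibition of the luminescence signal of 40% or more relative to plate controls, in a single-dose primary screen at 18.75 µM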
CF NFkB inh: blocks PAF-induced NF-kB reporter in cystic fibrosis cells; KKLEB NF-kB-GFP reporter, GFP fluorescence overnight; inhibition, % at 5 µM; actives 0.86% (n = 360,000);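 active = at least 50% inhibition at 5 µM, scaled per plate between neutral and stimulator controls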;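 note: PAF is a Pseudomonas aeruginosa culture filtrate used as stimulus; plate controls were PAF-stimulated DMSO wells for no effect and unstimulated DMSO wells for full effect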
Mdm2-MdmX inh: human Mdm2/MdmX binding inhibition. SaOS-2 split-luciferase Mdm2/MdmX complementation, luminescence. actives 3% (n = 330,000). O15151+Q00987. inhibition, % at 8 µM. AID 485346;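 active = inhibition of at least 50% at 8 µM in the primary screen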
ABHD5-PLIN5 inh: ABHD5-PLIN5 protein interaction inhibition | Q00G26+Q8WTS1 | Split G. princeps luciferase complementation, luminescence, 4 h | inhibition, % at 4 µM | actives 0.78% (n = 360,000) | AID 602281;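 active = inhibition above the mean inhibition across every tested compound plus 3 SD, cut at about 22% in these data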;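 note: 0% = DMSO only wells and the 100% control is not disclosed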
Mdm2 MdmX conf-1: human Mdm2/MdmX binding inhibition, confirmed; luminescent assay; AID 489028; actives 55% (n = 10,000); shares compounds with Mdm2-MdmX inh; inhibition, % at 8 µM
FLuc counter: inhibits full-length luciferase, flagging false Mdm2/MdmX hits | AID 504607 | shares compounds with Mdm2-MdmX inh | inhibition, % at 8 µM | actives 77% (n = 6,200) | SaOS-2 full-length luciferase counterscreen, luminescence;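 active = mean inhibition at 8 µM reaching about 37%, which flags the compound as non-specific, limit read from the data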;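 note: p53-null SaOS-2 cells with luciferase driven by a doxycycline-inducible promoter; compound on cells about two nights before reading with doxycycline added after day one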
CF NFkB conf: CF NF-kB inhibition confirmation, single concentration; shares compounds with CF NFkB inh; KKLEB CF airway cells, PAF-induced NF-kB-GFP fluorescence, overnight; inhibition, % at 5 µM; actives 64% (n = 1,300);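 note: stimulus PAF is a Pseudomonas aeruginosa filtrate and not platelet activating factor; plate controls were DMSO wells with stimulus for no effect and unstimulated DMSO wells for full effect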
ABHD5 PLIN5 conf: confirmation of human ABHD5-PLIN5 interaction inhibitors. AID 651612. actives 67% (n = 2,200). inhibition, % at 4 µM. shares compounds with ABHD5-PLIN5 inh. biochemical ABHD5-PLIN5 interaction, luminescence; in the data active = inhibition above about 23%;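 note: 0% = DMSO vehicle wells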
HNF4 split-luc: counter-screen for ABHD5-PLIN5 inhibitors: HNF4 split-luciferase; actives 77% (n = 2,200); HNF4 dimerization, luminescence, biochemical; inhibition, % at 4 µM; shares compounds with ABHD5-PLIN5 inh;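 active = mean inhibition across replicate wells exceeding the computed hit threshold, cut at about 13% in these data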;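 note: light from luciferase halves that rejoin when HNF4 fusion proteins dimerize; 0% = DMSO only wells and the 100% control is not given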
Target sequence (P41235 whole entry, looked up, the tested form may be a part): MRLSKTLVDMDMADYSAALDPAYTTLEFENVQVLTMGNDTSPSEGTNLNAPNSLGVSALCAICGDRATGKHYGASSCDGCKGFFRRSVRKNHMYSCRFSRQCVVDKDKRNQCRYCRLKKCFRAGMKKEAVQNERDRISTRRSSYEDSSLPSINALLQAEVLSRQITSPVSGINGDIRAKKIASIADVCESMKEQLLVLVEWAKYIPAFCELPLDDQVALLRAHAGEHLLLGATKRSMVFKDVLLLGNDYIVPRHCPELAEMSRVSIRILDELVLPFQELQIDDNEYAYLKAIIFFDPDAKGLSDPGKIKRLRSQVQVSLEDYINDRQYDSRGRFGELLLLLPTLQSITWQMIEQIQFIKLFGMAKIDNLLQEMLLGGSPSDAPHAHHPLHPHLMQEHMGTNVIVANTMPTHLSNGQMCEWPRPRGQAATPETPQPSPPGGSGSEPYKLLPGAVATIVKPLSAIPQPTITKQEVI
Mdm2 MdmX conf-2: Mdm2/MdmX (human) interaction inhibition, confirmed. inhibition, % at 8 µM. AID 504601. SaOS-2 split-luciferase Mdm2/MdmX complementation, luminescence. shares compounds with HIF-2a block. actives 99% (n = 740);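 active = mean inhibition of the luminescence signal across two replicates at or above 26 percent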
HIF-2a conf: HIF-2a inhibition, single concentration confirmation; shares compounds with HIF-2a block; 786-0 RCC cells, HIF-2a luciferase reporter luminescence, overnight; inhibition, % at 18.8 µM; actives 56% (n = 1,800); AID 651580;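 active = mean inhibition across four replicates of at least 40 percent at the single tested concentration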
HIF-1a counter: HIF-1a inhibition counter-screen for HIF-2a hits | shares compounds with HIF-2a block | MiaPaCa-2 HIF-1a luciferase reporter, desferoxamine, overnight | inhibition, % at 18.8 µM | actives 72% (n = 1,800) | AID 651589;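 active = mean inhibition of the reporter signal across four replicates at the single tested dose of 50% or more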
The depositor's hits bear a star; x = not tested or not shown. Cut-off read from the data, not from the text of the source, unless noted: active = inhibition above about 40%; inactive = the rest.

SMILES	KKLEB cytotox	Peg3 prom inh	HIF-2a block	CF NFkB inh	Mdm2-MdmX inh	ABHD5-PLIN5 inh	Mdm2 MdmX conf-1	FLuc counter	Mdm2 MdmX conf-2	HIF-2a conf	HIF-1a counter	others
COc1ccc(NC(=O)c2cc(CC(C)C)nc3ccccc23)cc1	1.5	6.9	12.3	5.1	91.0*	-26.0	89.9*	51.7*	98.0*	x	x
O=C1c2ccccc2-c2nnc(-c3ccccc3)cc21	-12.2	-31.9	-76.8	-1.6	-45.4	-1.5	x	x	x	x	x
CC1C/C(=C/c2ccco2)C(=O)/C(=C/c2ccco2)C1 (stereo not drawn)	x	x	x	x	-1.2	x	x	x	x	x	x
CCn1c(C)cc(C(=O)CN2C(=O)c3ccccc3S2(=O)=O)c1C	12.2	80.0*	72.7*	17.8	88.2*	0.9	81.3*	23.2	x	87.8*	77.0*
CCc1nc(Nc2ccncc2)c2oc3ccccc3c2n1	-3.8	33.5	47.4*	-60.2	63.2*	1.6	78.6*	31.6	x	25.8	81.9*
CCOC(=O)c1oc2ccccc2c1COC(=O)CNC(=O)c1ccc(C)cc1	5.1	-11.6	-12.3	-9.6	-3.3	-3.1	x	x	x	x	x
CCN1CCN(c2ncnc3c2cnn3-c2ccc(Cl)cc2)CC1	-5.9	-272.6	-250.1	7.9	-34.1	-4.0	x	x	x	x	x
CC(C)n1cnc2c(NCc3ccccc3)cc(N[C@H](C)CO)cc21	-18.4	66.9*	-28.8	14.6	74.0*	-38.0	78.7*	52.0*	88.7*	x	x
CC(Oc1ccc(Br)cc1)C(=O)N1CCN(c2ccccn2)CC1 (stereo not drawn)	-14.3	2.6	21.9	17.6	-9.1	-3.1	x	x	x	x	x
O=C1c2ccccc2C(=O)c2c1oc(C(F)(F)F)c2C(=O)c1ccccc1	-81.8*	93.8*	22.8	89.9*	84.4*	-21.6	81.5*	49.6*	94.5*	x	x
Cc1ccc(CS(=O)(=O)c2ncc(Cl)c(C(=O)Nc3ccc(OC(F)F)cc3)n2)cc1	-99.6*	106.1*	92.7*	94.4*	91.3*	57.2*	86.1*	53.7*	103.2*	x	x	ABHD5 PLIN5 conf=89.7*;HNF4 split-luc=89.5*
O=C(c1ccc(S(=O)(=O)c2ccc(F)cc2)c([N+](=O)[O-])c1)N1CCCCCC1	-20.8	17.7	52.9*	54.3*	56.3*	-3.9	31.1	30.1	x	3.3	49.1	CF NFkB conf=38.8
Cc1ccc(/C=C2/Sc3ccccc3N(CC(=O)NCC3CCCO3)C2=O)cc1 (stereo not drawn)	-7.3	-26.3	-56.1	-0.2	-2.2	0.4	x	x	x	x	x
Cc1ccc(N(NC(=O)C(O)(c2ccccc2)c2ccccc2)C(=O)CCl)cc1	-66.4*	103.1*	50.2*	57.8*	99.6*	6.1	97.2*	56.1*	102.2*	32.2	99.3*
O=C(c1ccc(-c2ccccc2)cc1)c1ccc([N+](=O)[O-])cc1	x	x	x	x	-1.7	x	x	x	x	x	x
CC(C)(C)C1C/C(=C/c2ccccn2)C(=O)/C(=C/c2ccccn2)C1 (stereo not drawn)	-52.9*	102.3*	95.8*	88.7*	99.5*	71.8*	99.9*	51.2*	103.0*	x	x
C=C1C(=O)[C@@]23[C@H](O)C[C@@H]4C(C)(C)CC[C@H](O)[C@]4(C)[C@@H]2C[C@H](O)[C@@H]1[C@H]3O	20.4	43.4	40.7*	67.8*	82.8*	80.2*	15.2	x	x	36.5	90.8*	CF NFkB conf=55.9*;ABHD5 PLIN5 conf=89.2*;HNF4 split-luc=98.7*
O=C(C#Cc1ccccc1)c1ccc([N+](=O)[O-])cc1	-3.7	108.0*	40.2*	19.7	96.7*	6.5	82.0*	57.7*	103.0*	-2.0	88.9*
Cc1ccc(C(c2c(NC(=O)c3ccco3)sc(C)c2C)N2CCOCC2)cc1 (stereo not drawn)	-7.3	42.3	15.5	-0.5	x	5.2	x	x	x	x	x
CCCNC(=O)c1ccc2c(=O)c(O)c(C)[nH]c2c1	5.8	8.8	12.1	8.9	-0.1	-4.7	x	x	x	x	x
Cc1ccc(Nc2nc(N)nc(CCl)n2)c(C)c1	-72.5*	41.1	-95.2	83.1*	95.5*	0.1	100.1*	53.4*	103.0*	x	x
C=CCOc1ccccc1C(=O)/C=C1/C(=O)Nc2ccccc21	-48.6	75.6*	79.7*	92.3*	77.6*	84.6*	-6.2	x	x	32.0	54.9*	CF NFkB conf=36.9;ABHD5 PLIN5 conf=95.3*;HNF4 split-luc=96.6*
C=CS(=O)(=O)N(Cc1ccc(Cl)c(Cl)c1)C[C@@H](O)CO	-7.1	69.2*	0.8	37.4	81.0*	3.2	83.6*	55.0*	94.0*	x	x
Cc1cccc(CN2CCN(C3CN(Cc4cn(Cc5ccccc5C(F)(F)F)nn4)S(=O)(=O)C3)CC2)c1 (stereo not drawn)	5.3	1.4	2.0	-17.1	x	1.8	x	x	x	x	x
O=[N+]([O-])c1ccc2nc(Cl)nc(-c3ccccc3)c2c1	5.9	20.2	19.3	-21.2	96.3*	5.7	66.0*	53.9*	101.2*	x	x
Cc1cc(C)c(C#N)c(SCc2nnc(-c3ccccc3)o2)n1	-17.8	38.4	66.6*	7.7	84.8*	3.1	90.9*	49.0*	x	75.8*	82.0*
CCOc1ccccc1CNC(=O)C1CCN(c2nnc(C)c3c(C)n(-c4ccc(C)cc4)nc23)CC1	-21.0	97.0*	70.5*	-47.6	99.8*	17.3	75.5*	5.2	x	51.4*	97.8*
CCS(=O)(=O)c1ncc(Cl)c(C(=O)Nc2ccc(C)cc2)n1	-85.8*	100.5*	91.6*	92.4*	86.6*	47.8*	78.0*	57.4*	101.2*	97.3*	72.3*	ABHD5 PLIN5 conf=72.3*;HNF4 split-luc=77.6*
